The values that follow come from the supplement of paper PMC10670038.

Structures can show the parent of a compound that is named as a salt. ± gives the standard deviation of the averaged measurements. Over roughly 2,000 compounds, “relative cell viability vs DMSO, compound alone” has its median near 1.1; the lowest 2% begin near 0.29. Shown is part of a subset that was picked to be rich in the lowest values.

This assay deals with TE10. The assay is described as follows: relative cell viability vs DMSO, compound alone (fraction); TE10 is an esophageal squamous carcinoma line; higher = less cytotoxic. To be noted: 2 µM; 48 h. The method, then:
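TE10 ESCC cells (1,000/well, 384-well plates) were treated with Selleck bioactive library compounds at 2 uM alone for 48 h. Viability was read by CellTiter-Glo and expressed relative to DMSO wells. Two technical replicates (A, B).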
`O=C(O)CCCc1c[nH]c2ccccc12` [3-Indolebutyric acid (IBA)]: the relative cell viability was 1.1 ± 0.024.

Take `OCc1c[nH]c2ccccc12` [Indole-3-carbinol]: the relative cell viability was determined as 1.14 ± 0.048.

In turn, `O=C(/C=C/c1ccc(CN(CCO)CCc2c[nH]c3ccccc23)cc1)NO` [LAQ824 (Dacinostat)] yielded a relative cell viability of 0.0682 ± 0.006.

`CCc1c(O)cc(O)c(C(=O)c2ccc(OCCN3CCOCC3)c(OC)c2)c1CC(=O)N(CCOC)CCOC` came in with a relative cell viability of 0.546 ± 0.009.

`CC(C)/N=c1\cc2n(-c3ccc(Cl)cc3)c3ccccc3nc-2cc1Nc1ccc(Cl)cc1` [Clofazimine] registered a relative cell viability of 0.929 ± 0.062.

Consider `CC(C)CC(N)=O` [Isovaleramide], for which the relative cell viability was determined as 1.1 ± 0.057.

`COc1cc(C(=O)NS(=O)(=O)c2ccccc2C)ccc1Cc1cn(C)c2ccc(NC(=O)OC3CCCC3)cc12` [Zafirlukast] showed a relative cell viability of 1.03 ± 0.033.

`CN1CCc2c(c3ccccc3n2Cc2ccc(C(=O)NO)cc2)C1` [Tubastatin A HCl] gave a relative cell viability of 0.9558 ± 0.0063.

Turning to `Cn1cc(CNCC2CCN(c3ncc(C(=O)NO)cn3)CC2)c2ccccc21`, the relative cell viability was 0.078 ± 0.0008.

Compound `CN1CCc2c(c3ccccc3n2Cc2ccc(C(=O)NO)cc2)C1` [Tubastatin A] yielded a relative cell viability of 1.14 ± 0.023.

For the compound `CCOc1ccc2nc3cc(N)ccc3c(N)c2c1` [Ethacridine lactate monohydrate], the relative cell viability is 1.033 ± 0.0023.

In turn, `CCN(CC)CCCCNc1ncc2cc(-c3cc(OC)cc(OC)c3)c(NC(=O)NC(C)(C)C)nc2n1` yielded a relative cell viability of 1.23 ± 0.029.

On to `NC1CC1c1ccc(-c2cccc(O)c2)cc1` (centres undefined), for which the relative cell viability came out at 1.09 ± 0.03.

In the case of `N[C@@H]1CCCN(c2c(/C=C3\SC(=O)NC3=O)cccc2-c2ccccc2)C1`, the relative cell viability worked out at 1.03 ± 0.047.

Compound `CN(C)c1cccc(-c2c3c(=O)n(-c4ccccc4Cl)[nH]c3cc(=O)n2C)c1` returned a relative cell viability of 0.959 ± 0.036.

Regarding `CC(C)C[C@H](NC(=O)[C@@H](NC(=O)c1cccc(-c2ccccc2)n1)[C@@H](C)O)B(O)O`, the relative cell viability came to 0.0932 ± 0.003.

`Nc1ccccc1NC(=O)c1cnccn1` came in with a relative cell viability of 1.11 ± 0.037.

`CC(C)C[C@H](NC(=O)CNC(=O)c1cc(Cl)ccc1Cl)B(O)O` registered a relative cell viability of 0.341 ± 0.023.

Take `CNC(=O)[C@H](Cc1ccccc1)NC(=O)[C@H](CC(C)C)[C@H](CSc1cccs1)C(=O)NO` [Batimastat (BB-94)]: the relative cell viability came out at 0.884 ± 0.076.

Compound `CC(C)C[C@H](NC(=O)[C@H](Cc1ccccc1)NC(=O)c1cnccn1)B(O)O` [Bortezomib (PS-341)] returned a relative cell viability of 0.09 ± 0.011.

Consider `Cc1cc2c(cc1CC(=O)c1sccc1S(=O)(=O)Nc1onc(C)c1Cl)OCO2` [Sitaxentan sodium], for which the relative cell viability amounted to 1.06 ± 0.022.

Consider `CC(C)(O)CC(=O)NCCn1ccc2ncnc(Nc3ccc(Oc4cccc(C(F)(F)F)c4)c(Cl)c3)c21`, for which the relative cell viability was found to be 1.17 ± 0.07.

In turn, `Oc1ccc(Nc2nc(-c3ccc(Cl)cc3)cs2)cc1` returned a relative cell viability of 1.11 ± 0.019.

In the case of `COc1cc(C=O)ccc1O` [Vanillin], the relative cell viability was found to be 1.11 ± 0.027.

In the case of `Cc1cc(Nc2cc(N3CCN(C)CC3)nc(/C=C/c3ccccc3)n2)n[nH]1`, the relative cell viability was determined as 0.856 ± 0.03.

In turn, `Cc1cc(Nc2cc(N3CCN(C)CC3)nc(/C=C/c3ccccc3)n2)n[nH]1` [ENMD-2076 L-(+)-Tartaric acid] yielded a relative cell viability of 0.808 ± 0.069.

Regarding `Cc1cc(C)nc(NS(=O)(=O)c2ccc(N)cc2)n1` [Sulfamethazine], the relative cell viability turned out to be 1.1 ± 0.044.

In the case of `COCCCC/C(=N\OCCN)c1ccc(C(F)(F)F)cc1` [Fluvoxamine maleate], the relative cell viability came out at 1.21 ± 0.041.

Consider `COC(=O)[C@]12CCC(C)(C)C[C@H]1[C@H]1C(=O)C=C3[C@@]4(C)C=C(C#N)C(=O)C(C)(C)[C@@H]4CC[C@@]3(C)[C@]1(C)CC2` [Bardoxolone Methyl], for which the relative cell viability worked out at 0.272 ± 0.0085.

For `CC1(C)CC[C@]2(NC(=O)C(C)(F)F)CC[C@]3(C)[C@H](C(=O)C=C4[C@@]5(C)C=C(C#N)C(=O)C(C)(C)[C@@H]5CC[C@]43C)[C@@H]2C1` [Omaveloxolone (RTA-408)], the relative cell viability was 0.59 ± 0.032.

In turn, `N#Cc1ccc(-c2csc(NN=C3CCCC3)n2)cc1` [Remodelin] yielded a relative cell viability of 1.121 ± 0.0093.

`COc1cc2ncnc(Nc3ccc(Cl)cc3F)c2cc1OC` came in with a relative cell viability of 0.999 ± 0.16.

`NC(=O)Nc1cc(-c2cccc(F)c2)sc1C(=O)N[C@H]1CCCNC1` yielded a relative cell viability of 0.259 ± 0.021.

`COc1cc(C(=O)NC2CCCNC2)cc(OC)c1OC` (centres undefined) [Troxipide]: the relative cell viability turned out to be 1.13 ± 0.016.

On to `NC(=O)Nc1sc(-c2ccc(F)cc2)cc1C(N)=O`, for which the relative cell viability amounted to 0.98 ± 0.072.

With `C[N+](C)(C)C[C@H](O)CC(=O)[O-]` [L-carnitine], the relative cell viability was 1.04 ± 0.016.

On to `NC(=O)N1CCC(CC(=O)N2CCC([C@H]3c4ncc(Br)cc4CCc4cc(Cl)cc(Br)c43)CC2)CC1` [Lonafarnib], for which the relative cell viability is 1.06 ± 0.049.

Regarding `CNC[C@H](O)[C@@H](O)[C@H](O)[C@H](O)CO` [Meglumine], the relative cell viability is 1.008 ± 0.0073.

`COc1cc(-c2cc(-c3ccc(N4CCNCC4)cc3)cnc2C)cc(OC)c1OC` came in with a relative cell viability of 1.16 ± 0.019.

For `Nc1ccc(-c2ccc3ncc4ccc(=O)n(-c5cccc(C(F)(F)F)c5)c4c3c2)cn1` [Torin 2], the relative cell viability came out at 0.378 ± 0.014.

Turning to `COc1ccc(-c2ccc3ncc4c(c3c2)n(-c2ccc(N3CCNCC3)c(C(F)(F)F)c2)c(=O)n4C)cn1`, the relative cell viability turned out to be 0.0662 ± 0.0018.

`COc1cc(-c2cc(-c3cccc(O)c3)cnc2N)cc(OC)c1OC` displayed a relative cell viability of 1.21 ± 0.0055.

As for `COc1ccc(COc2cc3oc(=O)c4cc(C(C)O)ccc4c3cc2OC)cc1` (centres undefined) [Palomid 529 (P529)], the relative cell viability came to 1.14 ± 0.025.

Turning to `COCCOC(=O)C1=C(C)NC(C)=C(C(=O)OC/C=C/c2ccccc2)C1c1cccc([N+](=O)[O-])c1` (centres undefined) [Cilnidipine], the relative cell viability was determined as 1.15 ± 0.055.

In turn, `NCCCC[C@@H]1NC(=O)[C@@H](Cc2ccccc2)NC(=O)[C@H](CC(=O)O)NC(=O)CNC(=O)[C@H](CCCN=C(N)N)NC1=O` [Cyclo (-RGDfK)] gave a relative cell viability of 1.1 ± 0.024.

For the compound `CCCCN(Cc1ccc(C(=O)NO)cc1)C(=O)Nc1ccccc1` [Nexturastat A], the relative cell viability is 0.716 ± 0.074.

As to `CC(C)[C@H](C(=O)Nc1ccc(C(=O)NO)cc1)c1ccccc1`, the relative cell viability came to 0.221 ± 0.015.

`CC(=O)Nc1ccc(C(=O)Nc2ccccc2N)cc1` [CI994 (Tacedinaline)] came in with a relative cell viability of 1 ± 0.017.

With `O=C(NC[C@H]1CN(c2ccc(N3CCOCC3=O)cc2)C(=O)O1)c1ccc(Cl)s1` [Rivaroxaban], the relative cell viability was found to be 1.04 ± 0.076.

The compound `C[C@]12CCC3=C4CCC(=O)C=C4CC[C@H]3[C@@H]1CC[C@@]2(O)CC#N` [Dienogest] gave a relative cell viability of 1.19 ± 0.024.

In the case of `COc1ccc(-c2cnc3c(-c4cccc5ncccc45)cnn3c2)cc1`, the relative cell viability stood at 1.171 ± 0.0012.

Take `c1cc(-c2cnn3cc(-c4ccc(N5CCNCC5)cc4)cnc23)c2cccnc2c1`: the relative cell viability turned out to be 0.0982 ± 0.0034.

For the compound `CC(C)Oc1ccc(-c2cnc3c(-c4ccnc5ccccc45)cnn3c2)cc1`, the relative cell viability is 1.19 ± 0.027.

For the compound `COC(=O)c1ccc2c(c1)nc(NC(=O)c1ccccc1)n2CCCc1ccccc1`, the relative cell viability is 0.777 ± 0.0059.

The compound `O=C(c1ccc(Nc2nccc(-c3cc4ccccc4s3)n2)cc1)N1CCC(N2CCCC2)CC1` [IKK-16 (IKK Inhibitor VII)] had a relative cell viability of 1.03 ± 0.02.

`CN1CC[C@H](c2c(O)cc(O)c3c(=O)cc(-c4ccccc4Cl)oc23)[C@H](O)C1` [Flavopiridol (Alvocidib)]: the relative cell viability turned out to be 0.228 ± 0.055.

On to `CN1CC[C@H](c2c(O)cc(O)c3c(=O)cc(-c4ccccc4Cl)oc23)[C@H](O)C1` [Flavopiridol HCl], for which the relative cell viability worked out at 0.293 ± 0.03.

With `CN1CC[C@@H](c2c(O)cc(O)c3c(=O)cc(-c4ccccc4Cl)oc23)[C@@H]1CO`, the relative cell viability turned out to be 0.501 ± 0.008.

For `C[N+]1(C)CCC(=C(c2ccccc2)c2ccccc2)CC1` [Diphemanil Methylsulfate], the relative cell viability is 0.918 ± 0.097.

The compound `OCCOCCN1CCN(C2=Nc3ccccc3Sc3ccccc32)CC1` [Quetiapine Fumarate] gave a relative cell viability of 1.079 ± 0.0073.

On to `Cc1cc(/C=C2/SC(=S)NC2=O)c(C)n1-c1cccnc1` [Optovin], for which the relative cell viability came out at 1.06 ± 0.031.

As for `C[C@@H](O)[C@H]1C(=O)N2C(C(=O)OCOC(=O)C(C)(C)C)=C(SC3CN(C4=NCCS4)C3)[C@H](C)[C@H]12` [Tebipenem Pivoxil], the relative cell viability was 1.14 ± 0.037.

On to `C[C@@]12C[C@@]3(O)O[C@@H](O1)[C@]1(COC(=O)c4ccccc4)[C@H]3C[C@@]12O[C@@H]1O[C@H](CO)[C@@H](O)[C@H](O)[C@H]1O` [Paeoniflorin], for which the relative cell viability is 1.04 ± 0.029.

Compound `CN(C)c1ccc(C(=O)NCCCCCCC(=O)NO)cc1` displayed a relative cell viability of 0.627 ± 0.043.

As for `CC(C=CC(=O)NO)=CC(C)C(=O)c1ccc(N(C)C)cc1` (centres undefined) [Trichostatin A (TSA)], the relative cell viability was determined as 0.0876 ± 0.0041.

On to `COC1C(O)CC(=O)OC(C)CC=CC=CC(OC2CCC(N(C)C)C(C)O2)C(C)CC(CC=O)C1OC1OC(C)C(OC2CC(C)(O)C(O)C(C)O2)C(N(C)C)C1O` (centres undefined) [Spiramycin], for which the relative cell viability was 1.11 ± 0.04.

In the case of `C[C@H](CCC(=O)O)[C@H]1CC[C@H]2[C@@H]3[C@@H](O)C[C@@H]4C[C@H](O)CC[C@]4(C)[C@H]3CC[C@]12C` [Ursodiol], the relative cell viability worked out at 0.96 ± 0.08.

On to `COCCCOc1cc(C[C@@H](C[C@H](N)[C@@H](O)C[C@H](C(=O)NCC(C)(C)C(N)=O)C(C)C)C(C)C)ccc1OC` [Aliskiren Hemifumarate], for which the relative cell viability turned out to be 1.19 ± 0.037.

Compound `COc1ccc(-c2ccc3c(N4CCOC[C@@H]4C)nc(N4CCOC[C@@H]4C)nc3n2)cc1CO` yielded a relative cell viability of 0.4942 ± 0.0022.

In the case of `CCC[C@H](NC(=O)/C(C#N)=C/c1cccc(Br)n1)c1ccccc1` [Degrasyn (WP1130)], the relative cell viability came to 0.206 ± 0.019.

`N#CC(=Cc1ccc(O)c(O)c1)C(=O)NCc1ccccc1` [AG-490 (Tyrphostin B42)] had a relative cell viability of 1.196 ± 0.001.

In the case of `C[C@H](NC(=O)/C(C#N)=C/c1cccc(Br)n1)c1ccccc1`, the relative cell viability came to 1.14 ± 0.032.

In turn, `COc1c(C)c(C(=O)c2ccc(N)c(C(=O)O)c2)n2ccccc12` had a relative cell viability of 1.04 ± 0.041.

The compound `N#C[C@@H]1C[C@@H]2C[C@@H]2N1C(=O)[C@@H](N)C12CC3CC(CC(O)(C3)C1)C2` [Saxagliptin] gave a relative cell viability of 1.02 ± 0.083.

In turn, `O=C1c2ccccc2-c2n[nH]c3cccc1c23` registered a relative cell viability of 1.27 ± 0.0019.

Turning to `CCN=C1N[C@@H]2[C@@H](O)[C@H](O)[C@@H](CO)O[C@@H]2S1` [Thiamet G], the relative cell viability came out at 1.04 ± 0.037.

Compound `OCc1ccc(-c2ccc(-c3ccc(CO)s3)o2)s1` came in with a relative cell viability of 0.0807 ± 0.0069.

`Cc1c(Cc2ccc3ccccc3n2)c2cc(F)ccc2n1CC(=O)O`: the relative cell viability stood at 1.08 ± 0.054.

Consider `CCOC(=O)[C@H](CCc1ccccc1)N[C@H]1CCCN2CCC[C@@H](C(=O)O)N2C1=O` [Cilazapril Monohydrate], for which the relative cell viability amounted to 1.011 ± 0.004.
